We go through 7 compounds from ChEMBL document CHEMBL1961873, “Compounds: GSK PKIS; Assays: Nanosyn kinase panel” (2012).

The test system of experiment [1] is Proto-oncogene tyrosine-protein kinase receptor Ret (Homo sapiens), P07949 [Y791F]. To be noted: at 1 µM.
The target of experiment [2] is Macrophage-stimulating protein receptor (Homo sapiens) (UniProt Q04912). To be noted: at 0.1 µM.
Experiment [3] shares this target. To be noted: at 1 µM.
For experiment [4], the target named is Proto-oncogene tyrosine-protein kinase ROS (Homo sapiens) (UniProt P08922). To be noted: at 0.1 µM.
Experiment [5] has the same target. Particulars: at 1 µM.
The target in experiment [6] is Proto-oncogene tyrosine-protein kinase Src (Homo sapiens) (UniProt P12931). To be noted: at 0.1 µM.
For experiment [7] the target is unchanged. Particulars: at 1 µM.
Experiment [8] addresses Tyrosine-protein kinase Srms (Homo sapiens) (UniProt Q9H3Y6). To be noted: at 0.1 µM.
The target is the same in experiment [9]. To be noted: at 1 µM.
Experiment [10] addresses Tyrosine-protein kinase SYK (Homo sapiens) (UniProt P43405). To be noted: at 0.1 µM.
Experiment [11] shares this target. To be noted: at 1 µM.
The target of experiment [12] is T1, Tyrosine-protein kinase Tec (Homo sapiens) (UniProt P42680).
T1 sequence (whole entry): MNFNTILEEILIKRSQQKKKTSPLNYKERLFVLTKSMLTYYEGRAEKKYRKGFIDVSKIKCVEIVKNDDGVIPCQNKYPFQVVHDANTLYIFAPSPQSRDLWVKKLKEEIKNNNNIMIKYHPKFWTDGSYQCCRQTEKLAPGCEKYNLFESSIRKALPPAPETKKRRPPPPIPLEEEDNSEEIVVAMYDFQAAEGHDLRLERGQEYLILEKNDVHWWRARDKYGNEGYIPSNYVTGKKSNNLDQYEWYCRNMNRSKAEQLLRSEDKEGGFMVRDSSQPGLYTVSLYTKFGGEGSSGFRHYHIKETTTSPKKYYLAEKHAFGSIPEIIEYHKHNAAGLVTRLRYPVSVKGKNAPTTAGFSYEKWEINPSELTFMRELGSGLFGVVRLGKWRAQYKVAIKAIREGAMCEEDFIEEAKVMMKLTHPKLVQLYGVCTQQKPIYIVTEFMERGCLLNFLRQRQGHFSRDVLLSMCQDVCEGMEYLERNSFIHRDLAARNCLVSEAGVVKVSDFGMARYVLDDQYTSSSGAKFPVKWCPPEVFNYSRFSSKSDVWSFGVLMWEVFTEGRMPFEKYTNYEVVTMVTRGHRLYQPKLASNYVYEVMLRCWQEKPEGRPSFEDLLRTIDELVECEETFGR
Particulars: at 0.1 µM.

Experiment [13] addresses T1, Tyrosine-protein kinase Tec (Homo sapiens). Particulars: at 1 µM.
For experiment [14], the target named is Angiopoietin-1 receptor (Homo sapiens) (UniProt Q02763). Particulars: at 0.1 µM.
For experiment [15] the target is unchanged. Particulars: at 1 µM.
The target of experiment [16] is T2, Non-receptor tyrosine-protein kinase TNK1 (Homo sapiens) (UniProt Q13470).
T2 sequence (whole entry): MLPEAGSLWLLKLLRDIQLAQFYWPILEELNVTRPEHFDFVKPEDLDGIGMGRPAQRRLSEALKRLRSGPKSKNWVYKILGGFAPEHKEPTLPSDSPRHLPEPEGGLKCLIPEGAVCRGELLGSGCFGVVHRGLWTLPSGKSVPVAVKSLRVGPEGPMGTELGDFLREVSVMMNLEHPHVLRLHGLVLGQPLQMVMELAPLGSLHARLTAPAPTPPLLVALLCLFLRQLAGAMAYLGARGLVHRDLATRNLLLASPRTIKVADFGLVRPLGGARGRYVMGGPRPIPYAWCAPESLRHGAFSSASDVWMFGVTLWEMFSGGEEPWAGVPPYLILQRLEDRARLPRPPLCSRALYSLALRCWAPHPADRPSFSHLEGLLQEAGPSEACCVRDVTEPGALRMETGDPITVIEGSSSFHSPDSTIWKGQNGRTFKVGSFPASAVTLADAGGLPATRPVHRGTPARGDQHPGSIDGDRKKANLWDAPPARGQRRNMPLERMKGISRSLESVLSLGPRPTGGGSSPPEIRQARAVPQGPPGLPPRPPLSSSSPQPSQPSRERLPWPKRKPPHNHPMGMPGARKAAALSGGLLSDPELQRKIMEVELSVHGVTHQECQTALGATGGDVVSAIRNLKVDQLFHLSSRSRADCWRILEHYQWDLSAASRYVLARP
To be noted: at 0.1 µM.

Experiment [17] deals with T2, Non-receptor tyrosine-protein kinase TNK1 (Homo sapiens). To be noted: at 1 µM.
In experiment [18] the target is Activated CDC42 kinase 1 (Homo sapiens) (UniProt Q07912). To be noted: at 0.1 µM.
Experiment [19] has the same target. Particulars: at 1 µM.
Experiment [20] has as its target High affinity nerve growth factor receptor (Homo sapiens) (UniProt P04629). Particulars: at 0.1 µM.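 Further: each value is a mean of replicate percent inhibition readings against TRKA kinase.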

Proto-oncogene tyrosine-protein kinase ROS (Homo sapiens), sequence (P08922 whole entry): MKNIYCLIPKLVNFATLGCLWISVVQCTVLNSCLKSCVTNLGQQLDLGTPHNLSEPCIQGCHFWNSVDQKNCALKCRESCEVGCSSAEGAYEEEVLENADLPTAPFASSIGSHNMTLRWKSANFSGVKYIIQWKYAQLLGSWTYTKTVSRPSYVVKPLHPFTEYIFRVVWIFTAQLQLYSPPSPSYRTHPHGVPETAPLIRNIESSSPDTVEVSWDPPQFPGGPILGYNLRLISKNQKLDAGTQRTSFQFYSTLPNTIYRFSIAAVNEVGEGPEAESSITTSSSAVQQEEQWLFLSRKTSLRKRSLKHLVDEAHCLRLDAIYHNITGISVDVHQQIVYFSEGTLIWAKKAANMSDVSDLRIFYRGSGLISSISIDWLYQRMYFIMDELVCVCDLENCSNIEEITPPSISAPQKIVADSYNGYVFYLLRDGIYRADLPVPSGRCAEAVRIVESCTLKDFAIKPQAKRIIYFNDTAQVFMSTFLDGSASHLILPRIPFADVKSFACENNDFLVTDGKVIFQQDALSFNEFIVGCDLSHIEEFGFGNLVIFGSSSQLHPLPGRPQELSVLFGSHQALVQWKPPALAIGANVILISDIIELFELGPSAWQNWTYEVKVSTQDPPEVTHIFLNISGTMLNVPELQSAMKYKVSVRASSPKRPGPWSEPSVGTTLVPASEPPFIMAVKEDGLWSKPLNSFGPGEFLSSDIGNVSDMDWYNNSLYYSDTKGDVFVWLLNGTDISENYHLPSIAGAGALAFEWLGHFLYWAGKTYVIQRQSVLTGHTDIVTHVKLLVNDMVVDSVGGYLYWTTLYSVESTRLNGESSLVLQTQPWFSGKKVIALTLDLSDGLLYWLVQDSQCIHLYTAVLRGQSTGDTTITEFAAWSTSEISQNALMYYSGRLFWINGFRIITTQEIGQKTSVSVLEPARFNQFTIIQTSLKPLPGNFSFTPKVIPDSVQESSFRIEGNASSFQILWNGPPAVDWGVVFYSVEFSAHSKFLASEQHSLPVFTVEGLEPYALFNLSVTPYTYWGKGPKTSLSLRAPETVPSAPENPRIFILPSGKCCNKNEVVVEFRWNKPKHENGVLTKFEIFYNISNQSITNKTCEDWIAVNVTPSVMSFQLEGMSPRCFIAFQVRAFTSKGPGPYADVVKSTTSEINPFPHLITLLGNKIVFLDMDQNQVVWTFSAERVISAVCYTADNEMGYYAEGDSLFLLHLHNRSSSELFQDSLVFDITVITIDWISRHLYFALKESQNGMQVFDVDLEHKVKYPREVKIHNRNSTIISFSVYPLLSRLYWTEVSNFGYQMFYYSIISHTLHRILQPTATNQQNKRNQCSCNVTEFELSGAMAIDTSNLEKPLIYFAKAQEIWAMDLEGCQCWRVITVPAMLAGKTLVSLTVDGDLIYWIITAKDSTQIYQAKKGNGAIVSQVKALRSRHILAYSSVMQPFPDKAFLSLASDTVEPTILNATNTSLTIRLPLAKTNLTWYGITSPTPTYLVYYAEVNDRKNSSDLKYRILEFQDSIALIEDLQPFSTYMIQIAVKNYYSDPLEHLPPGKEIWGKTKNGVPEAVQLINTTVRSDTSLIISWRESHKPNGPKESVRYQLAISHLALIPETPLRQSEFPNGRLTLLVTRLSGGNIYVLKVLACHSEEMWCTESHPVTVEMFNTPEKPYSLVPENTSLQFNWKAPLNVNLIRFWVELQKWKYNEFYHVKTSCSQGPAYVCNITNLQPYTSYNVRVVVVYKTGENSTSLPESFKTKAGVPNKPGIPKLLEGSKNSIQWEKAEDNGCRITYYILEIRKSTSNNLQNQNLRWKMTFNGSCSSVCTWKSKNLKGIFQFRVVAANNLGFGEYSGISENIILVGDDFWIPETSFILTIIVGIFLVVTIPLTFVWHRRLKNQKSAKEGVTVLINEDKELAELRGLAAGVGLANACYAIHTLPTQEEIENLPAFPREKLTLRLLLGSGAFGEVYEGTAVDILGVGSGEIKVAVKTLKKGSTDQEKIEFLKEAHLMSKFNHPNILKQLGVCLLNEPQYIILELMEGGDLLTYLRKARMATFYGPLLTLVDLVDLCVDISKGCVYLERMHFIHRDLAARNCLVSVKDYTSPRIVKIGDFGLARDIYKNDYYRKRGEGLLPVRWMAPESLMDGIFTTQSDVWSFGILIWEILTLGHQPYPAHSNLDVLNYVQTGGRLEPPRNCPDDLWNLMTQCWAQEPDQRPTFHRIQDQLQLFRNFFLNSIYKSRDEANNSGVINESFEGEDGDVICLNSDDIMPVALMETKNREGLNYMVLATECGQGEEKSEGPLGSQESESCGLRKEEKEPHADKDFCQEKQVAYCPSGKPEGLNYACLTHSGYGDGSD
Activated CDC42 kinase 1 (Homo sapiens), sequence (Q07912 whole entry, looked up): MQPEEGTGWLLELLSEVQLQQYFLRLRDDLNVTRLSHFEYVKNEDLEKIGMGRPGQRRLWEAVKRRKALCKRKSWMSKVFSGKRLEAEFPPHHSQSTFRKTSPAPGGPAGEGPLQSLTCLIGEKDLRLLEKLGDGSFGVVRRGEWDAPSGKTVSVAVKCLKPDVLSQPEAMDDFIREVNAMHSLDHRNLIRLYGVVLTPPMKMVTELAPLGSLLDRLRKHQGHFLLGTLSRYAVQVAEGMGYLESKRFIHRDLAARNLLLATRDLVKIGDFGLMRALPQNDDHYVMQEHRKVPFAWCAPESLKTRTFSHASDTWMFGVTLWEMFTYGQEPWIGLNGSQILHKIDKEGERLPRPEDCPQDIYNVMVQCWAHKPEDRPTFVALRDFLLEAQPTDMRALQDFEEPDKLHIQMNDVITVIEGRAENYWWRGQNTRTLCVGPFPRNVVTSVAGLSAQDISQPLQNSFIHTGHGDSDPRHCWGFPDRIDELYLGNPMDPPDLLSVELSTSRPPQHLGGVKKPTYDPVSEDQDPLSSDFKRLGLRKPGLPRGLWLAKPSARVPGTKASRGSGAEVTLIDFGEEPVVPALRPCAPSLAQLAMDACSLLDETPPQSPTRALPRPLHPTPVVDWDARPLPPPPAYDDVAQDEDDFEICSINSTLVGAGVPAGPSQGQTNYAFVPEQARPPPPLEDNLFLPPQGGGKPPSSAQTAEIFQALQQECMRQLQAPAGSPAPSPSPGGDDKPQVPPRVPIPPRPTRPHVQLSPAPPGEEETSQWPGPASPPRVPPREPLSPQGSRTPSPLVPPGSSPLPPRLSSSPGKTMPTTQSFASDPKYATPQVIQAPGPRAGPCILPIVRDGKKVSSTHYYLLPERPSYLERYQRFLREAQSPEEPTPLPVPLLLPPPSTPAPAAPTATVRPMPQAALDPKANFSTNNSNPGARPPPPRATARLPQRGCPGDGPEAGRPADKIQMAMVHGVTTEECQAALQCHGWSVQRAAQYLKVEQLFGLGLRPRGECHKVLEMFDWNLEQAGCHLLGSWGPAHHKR
Proto-oncogene tyrosine-protein kinase receptor Ret (Homo sapiens), P07949 [Y791F], sequence (P07949 whole entry Y791F): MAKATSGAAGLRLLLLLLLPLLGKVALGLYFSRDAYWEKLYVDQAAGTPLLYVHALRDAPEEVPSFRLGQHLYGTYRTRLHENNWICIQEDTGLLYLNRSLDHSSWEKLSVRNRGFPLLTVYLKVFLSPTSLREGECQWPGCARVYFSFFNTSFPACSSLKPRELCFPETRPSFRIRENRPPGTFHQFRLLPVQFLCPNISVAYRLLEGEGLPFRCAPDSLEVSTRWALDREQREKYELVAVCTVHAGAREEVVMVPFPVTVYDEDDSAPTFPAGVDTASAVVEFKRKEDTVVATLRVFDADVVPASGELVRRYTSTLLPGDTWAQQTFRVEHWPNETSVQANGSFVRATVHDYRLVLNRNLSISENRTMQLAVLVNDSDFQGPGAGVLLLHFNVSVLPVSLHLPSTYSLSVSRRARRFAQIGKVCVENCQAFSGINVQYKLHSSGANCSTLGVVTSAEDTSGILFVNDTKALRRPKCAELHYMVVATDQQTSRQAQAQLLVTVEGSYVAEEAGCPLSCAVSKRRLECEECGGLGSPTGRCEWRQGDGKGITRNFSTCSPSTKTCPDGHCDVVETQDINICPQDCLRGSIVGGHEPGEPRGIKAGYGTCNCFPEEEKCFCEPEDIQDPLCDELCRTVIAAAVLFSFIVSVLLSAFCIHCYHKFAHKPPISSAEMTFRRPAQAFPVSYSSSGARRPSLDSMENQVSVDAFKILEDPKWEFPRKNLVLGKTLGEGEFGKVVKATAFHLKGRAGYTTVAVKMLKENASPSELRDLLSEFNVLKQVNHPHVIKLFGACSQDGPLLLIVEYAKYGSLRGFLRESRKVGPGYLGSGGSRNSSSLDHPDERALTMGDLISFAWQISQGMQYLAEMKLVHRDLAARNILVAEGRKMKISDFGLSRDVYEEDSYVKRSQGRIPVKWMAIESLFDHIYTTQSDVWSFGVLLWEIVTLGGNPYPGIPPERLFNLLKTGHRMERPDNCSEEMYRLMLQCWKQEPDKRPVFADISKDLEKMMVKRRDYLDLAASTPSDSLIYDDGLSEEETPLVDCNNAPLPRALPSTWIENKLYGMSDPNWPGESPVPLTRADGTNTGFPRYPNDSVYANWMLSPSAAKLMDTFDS
Tyrosine-protein kinase Srms (Homo sapiens), sequence (Q9H3Y6 whole entry): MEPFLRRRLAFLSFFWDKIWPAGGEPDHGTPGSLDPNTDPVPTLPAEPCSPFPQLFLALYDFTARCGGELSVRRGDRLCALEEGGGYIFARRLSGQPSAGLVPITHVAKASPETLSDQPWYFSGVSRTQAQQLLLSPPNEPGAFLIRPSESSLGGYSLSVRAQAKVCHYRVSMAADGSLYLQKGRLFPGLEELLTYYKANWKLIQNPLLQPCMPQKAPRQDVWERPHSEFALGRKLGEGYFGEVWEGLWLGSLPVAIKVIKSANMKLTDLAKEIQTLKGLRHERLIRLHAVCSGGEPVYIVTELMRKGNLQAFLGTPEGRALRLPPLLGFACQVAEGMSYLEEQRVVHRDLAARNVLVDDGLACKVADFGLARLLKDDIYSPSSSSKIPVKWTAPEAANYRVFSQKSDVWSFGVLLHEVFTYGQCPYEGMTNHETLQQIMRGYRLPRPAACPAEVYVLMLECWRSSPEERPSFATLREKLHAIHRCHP

As usually defined, the inhibition is the relative decrease from the control value, in per cent. Take `NCc1ccc(-c2nc(-c3ccc(Cl)c(O)c3)c(-c3ccncc3)[nH]2)cc1`: the inhibition in [1] was 76.3%; in experiment [2], -0.28%; in experiment [3] it was 2.55%; in experiment [4], 2.98%; in experiment [5], 8.44%; in [6] it was 19.8%. The inhibition in experiment [7] is 63.3%; in [8], 3.6%; in experiment [9] it was 21.7%; in [10], -2.73%; in [11] it was 1.13%; in experiment [12] it was 6.38%. For the same compound, the inhibition in [13] is 33%; in [14] it was 4.33%; in experiment [15] it was 21%; in experiment [16], -1.81%; in [17], 1.42%; in experiment [18], -0.36%. Further, the inhibition in experiment [19] was -0.9%; in experiment [20], -4.35%.
For the compound `CNC(=O)c1cncc(/C=C/c2c(Cl)cccc2Cl)c1`, the inhibition in [1] was 14.9%; in experiment [2] it was 6.34%; in experiment [3], -0.69%; in experiment [4] it was 11.1%; in experiment [5] it was 11.8%; in experiment [6], 14.3%. In addition, the inhibition in [7] came out at 47.2%; in experiment [8], 1.5%; in [9] it was 8.71%; in [10], 1.45%; in experiment [11], 1%; in experiment [12], 5.68%. For the same compound, the inhibition in [13] is 23.4%; in experiment [14], 5.91%; in experiment [15], 3.57%; in [16], 8.81%; in experiment [17] it was 38.8%; in experiment [18] it was 0.26%. For the same compound, the inhibition in [19] amounted to 11%; in experiment [20], 2.22%.
Consider `Nc1ncnc2occ(-c3ccc(NC(=O)Nc4cccc(C(F)(F)F)c4)cc3)c12`, for which the inhibition in experiment [1] is 86.3%; in experiment [2], 2.56%; in experiment [3], 27.7%; in experiment [4] it was 6%; in experiment [5], 21.7%; in experiment [6] it was 14.4%. Also, the inhibition in [7] is 52.8%; in experiment [8], -4.22%; in experiment [9], -3.07%; in experiment [10], -4.82%; in experiment [12], 1.64%; in experiment [13] it was 5.89%. Further, the inhibition in experiment [14] is 56.4%; in [15] it was 74.4%; in experiment [16] it was 7.73%; in experiment [17] it was 52.8%; in experiment [18], 0.8%; in [19] it was 1.54%. For the same compound, the inhibition in experiment [20] was 63.9%.
Consider `CCCN1CCC=C(c2ccc(Nc3nc(Nc4ccccc4C(N)=O)c4cc[nH]c4n3)c(C)c2)C1`, for which the inhibition in [1] was determined as 25.8%; in experiment [2], 7.2%; in experiment [3], 11.6%; in experiment [4], 24.3%; in experiment [5], 61.2%; in experiment [6], 8.87%. Also, the inhibition in experiment [7] was 17.4%; in experiment [8], -3.15%; in [9] it was 0.8%; in [10] it was -0.42%; in experiment [11], 1.61%; in experiment [12], 6.08%. In addition, the inhibition in experiment [13] turned out to be 8.24%; in [14], 3.32%; in experiment [15] it was 3.76%; in experiment [16], 26.4%; in [17] it was 70.1%; in experiment [18] it was 1%. Further, the values for the inhibition in [19] and in experiment [20] were 12.7% and 2.13%, respectively.
On to `CS(=O)(=O)CCNCc1ccc(-c2ccc3ncnc(Nc4ccc(OCc5ccccc5)c(Cl)c4)c3c2)o1`, for which the inhibition turned out to be 12.1% in [1]; 3.3% in experiment [2]; 5.38% in experiment [3]; 3.99% in [4]; 4.36% in [5]; 0.6% in experiment [6]. Also, the inhibition in experiment [7] is 3.9%; in experiment [8] it was -0.03%; in experiment [9], -0.79%; in [10], 1.87%; in [11], 1.51%; in [12], -0.91%. Also, the inhibition in experiment [13] was 0.89%; in experiment [14] it was 7.47%; in experiment [15], 9.67%; in [16] it was 2.4%; in experiment [17], 11.3%; in [18] it was -0.1%. The inhibition in [19] stood at 0.61%; in experiment [20] it was 2.31%.
As for `COc1cc(C=NNc2ncnc3c2cnn3-c2ccccc2)ccc1O`, the inhibition was 75.1% in experiment [1]; 23.7% in experiment [2]; 64.5% in [3]; 7.09% in experiment [4]; 31.2% in experiment [5]; 28.6% in experiment [6]. Also, the inhibition in experiment [7] is 79%; in experiment [8], 1.17%; in experiment [9] it was 4.56%; in experiment [10], -2.75%; in experiment [11] it was 43.1%; in [12], 4.48%. Further, the inhibition in experiment [13] turned out to be 12.9%; in [14], 13%; in experiment [15] it was 52.4%; in experiment [16], 10.8%; in experiment [17], 51.1%; in experiment [18], 1.06%. Besides, the inhibition was found to be 5.3% in experiment [19] and 3.95% in experiment [20].
For `O=C1NC(=O)C(N2CCc3ccccc32)=C1c1ccc(Cl)cc1`, the inhibition in [1] was 10.4%; in experiment [2] it was -2.48%; in experiment [3], 2.52%; in experiment [4], 10.9%; in [5], 14.1%; in experiment [6], 5.94%. Further, the inhibition in experiment [7] is 15.5%; in experiment [8], -2.77%; in experiment [9] it was 0.25%; in experiment [10] it was -4.42%; in experiment [11], -1.26%; in experiment [12], 6.1%. The inhibition in [13] was 9.11%; in experiment [14], 5.59%; in experiment [15], 8.86%; in experiment [16] it was 4.03%; in experiment [17], -0.43%; in [18], 3.17%. Also, the figures for the inhibition in experiment [19] and in experiment [20] were 1.5% and 4.36%, respectively.
